According to PubChem BioAssay (NCI):
Where “and” joins values, the source holds several entries; their conditions need not be identical. Identical values can stand only once. About 83,000 compounds went through this panel and 20% of them were active in at least one assay; those are over-represented in the sample as a whole.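 Growth was measured after 48 h exposure to one concentration of compound in 96-well plates. Values under 10 count as active.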 Calls of active or inactive are those of the source.

Each compound was assayed on MDA-MB-468 breast (assay: NCI-60 one-dose screen, 48 h (100 = growth as untreated, 0 = no growth, -100 = all killed)). Conditions: 10 µM unless noted.

Compound | growth
CCCCC1COc2cccc3c2N1C=C/C3=C\C(=O)n1ccc2ccccc21 (stereo not given) | 12.3% (inactive)
NC1(C(=O)O)CSSC1 | 29.6% (inactive)
CC1=CC(C)(C)Nc2ccc(Cc3ccc4c(c3)C(C)=CC(C)(C)N4)cc21 | -12.4% (active)
C[C@@H](Nc1c(C#N)cnc2ccc(-c3cnc(Cl)c(NS(C)(=O)=O)c3)cc12)c1ccccc1 | -36% (active)
COc1ccc(C(CC(=O)c2ccc3c(c2)OCO3)C(=O)O)cc1OC (stereo not given) | 114% (inactive) and 103% (inactive)
Oc1[nH]c2ccc(Cl)cc2c1/C=c1/ccc2c(c1)N=C(c1ccc(F)cc1)N=2 | 9.65% (active)
N#Cc1c(N)[nH]c(S)c1C#N | 103% (inactive)
CCN(CC)c1ccc2cc(C(Nc3ccc(Br)c(C(F)(F)F)c3)c3nnnn3C(C)(C)C)c(=O)oc2c1 (stereo not given) | 118% (inactive)
CS(=O)(=O)c1cccc(Nc2ncc3cc(-c4ccccc4Cl)ccc3n2)c1 | 13.1% (inactive)
CCCCOc1ccc(S(=O)(=O)N2CCN(c3nc(C)cc(N4CCOCC4)n3)CC2)cc1 | 34.8% (inactive)
Cc1[nH]c2ccc(F)cc2c1CCNC(=O)C1CCN(C(=O)c2ccccc2)C1 (stereo not given) | 86.8% [25 µM] (inactive)
O=C1c2ccccc2-c2c1c1ccncc1c(=O)n2CCCn1ccnc1 | 28% (inactive)
CC(C)Cc1ccc([C@H](C)C(=O)O)cc1 | 113% (inactive)
Nc1ccc(-c2csc(-n3[nH]c(=O)ccc3=O)n2)cc1 | 99.3% (inactive)
COc1ccc(Cl)cc1NC(=O)c1cc2c([nH]1)-c1nc(NC(=O)C(C)(C)C)sc1CC2 | 84.9% (inactive)
